A selection: hits, their analogues and other compounds. The true share with any hit is near 2.2%.
IEC-6 tox: counter-screen for KLF5 inhibitors: cytotoxicity in IEC-6 cells | IEC-6 cytotoxicity, luminescence viability | hit rate 0.78% among 290,000 | inhibition, % at 5 µM;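 also: 0% = plate median of test compound wells and 100% = cytotoxic reference compound wells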
KLF5 inh: inhibitors of KLF5 expression. hit rate 0.23% among 290,000. DLD-1 KLF5 promoter-luciferase reporter, luminescence. AID 1700. inhibition, % at 5 µM;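 active = inhibition above a per-plate limit of that plate's mean compound inhibition plus 3 SD, cut at about 60% in these data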;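 also: 0% = DMSO wells and 100% = LY294002 at 200 µM; higher means less KLF5 promoter-driven luciferase light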
BaF3 parental: reduces parental Ba/F3 cell viability, JAK2V617F counter-screen; AID 1486; inhibition, % at 5.6 µM; CellTiter-Glo ATP luminescence; hit rate 1.1% among 220,000;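 active = inhibition above a per-campaign cutoff, the mean inhibition of all tested compounds plus 3 SD, cut at about 27% in these data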;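 also: 0% = DMSO wells and 100% = JAK Inhibitor I control wells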
APP 5UTR inh: APP translation inhibition | SH-SY5Y APP 5'UTR-luciferase reporter, luminescence | inhibition, % at 2 µM | hit rate 0.82% among 190,000 | AID 1285;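 active = inhibition above a set limit, derived from the sample mean plus 3 SD, cut at about 45% in these data; inconclusive = one replicate passes the limit while the other fails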
Ba/F3 V617F tox: lowers viability of Ba/F3 cells expressing EpoR and JAK2V617F; ATP luminescence; inhibition, % at 5.6 µM; hit rate 1.1% among 220,000; AID 1446;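 active = inhibition above the campaign mean plus 3 SD over all tested compounds, cut at about 24% in these data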;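 also: cytokine-independent growth of Ba/F3 cells driven by EpoR plus mutant JAK2; 0% = DMSO-treated cells and 100% = JAK inhibitor I control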
aSyn UTR inh: 5' untranslated region of α-synuclein, MLPCN primary screen | alpha-synuclein 5'UTR reporter, inhibitor activity | inhibition, % (tested at 7.5 µM) | hit rate 0.82% among 300,000 | AID 1813; in the data active = inhibition above about 60%; inconclusive = no clear call, values can overlap the other calls;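 also: H4 neuroglioblastoma cells stably carrying SNCA 5'UTR luciferase fusion; 0% = DMSO wells and 100% = positive control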
IEC-6 cytotox cf: confirmation of cytotoxic compounds in rat IEC-6 intestinal epithelial cells; shares compounds with IEC-6 tox; IEC-6 rat intestinal epithelial viability, luminescence; inhibition, % at 5 µM; hit rate 63% among 1,900; AID 1907;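 also: 0% = vehicle and 100% = reference cytotoxic drug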
Active calls of the source: *; ? = inconclusive; nt = no result given. Rule as the data show it, unless noted: active = inhibition above about 22%; inactive = the rest.

SMILES | IEC-6 tox | KLF5 inh | BaF3 parental | APP 5UTR inh | Ba/F3 V617F tox | aSyn UTR inh | IEC-6 cytotox cf
FC(F)(F)c1cnc(Sc2nnc(-c3cccs3)n2CC2CCCO2)c(Cl)c1 (centres undefined) | 25* | -47 | 0 | 0 | 1 | 0 | 34*
CCC[C@H](CN[C@@H](CNC)[C@H](C)CC)NCCc1cc(C(F)(F)F)cc(C(F)(F)F)c1 | 36* | -21 | nt | nt | nt | 124* | 57*
Cc1cccc(-n2c(SCC(=O)Nc3ncc(Cl)cc3Cl)nc3ccccc32)c1 | 67* | 28 | 7 | 17 | 2 | ? | 47*
O=C(Nc1ccc(N2CCCC2)cc1)c1cc(Cl)ccc1Cl | 56* | -28 | nt | nt | nt | -241 | 27*
Cc1cc(NC(=O)CCC(=O)N(CC(=O)NCC2CCCO2)c2cccc(F)c2)no1 (centres undefined) | 0 | -3 | nt | nt | nt | 3 | nt
Cn1ccnc1CN1CCCCC1C(=O)Nc1ccc(Oc2cccnc2)cc1 (centres undefined) | 27* | 15 | nt | nt | nt | -77 | 3
O=C1c2cccc3c(N4CCCCC4)ccc(c23)C(=O)N1c1ccc(Cl)cn1 | 0 | 3 | 9 | -18 | 0 | nt | nt
Cc1cccc(OCCCN2C(=O)C(=O)c3cc(C)ccc32)c1 | 44* | -22 | 7 | 40 | 4 | -20 | 15
O=C(O)c1ccc(CNC(=O)c2ccc3c(c2)C(=O)N(Cc2cccnc2)C3=O)cc1 | 7 | -1 | nt | nt | nt | nt | nt
COc1cccc(OCc2cc(/C=N/Nc3ccc(C(=O)O)cc3)ccc2OC)c1 | 28* | 17 | -3 | nt | 9 | -92 | 55*
CCCOc1ccccc1C1CC(=O)NC2=C1C(=O)CCC2 (centres undefined) | 37* | -6 | 28* | 21 | 18 | 32 | 33*
C/C(=N\Nc1nc2ccc(Cl)cc2o1)c1ccccc1 | -5 | -24 | 1 | nt | 0 | -66 | nt
CC(=O)Nc1ccccc1OCC(=O)c1cc(C)n(Cc2cccs2)c1C | 26* | -51 | 82* | -17 | 62* | -150 | 15
Cc1nc(Nc2ccncc2)c2oc3ccccc3c2n1 | 0 | -26 | 23 | 5 | 19 | -66 | nt
Cc1nc(Cc2nnc(SC(C)C(=O)Nc3cccc(C#N)c3)o2)cs1 (centres undefined) | nt | nt | nt | nt | nt | -3 | nt
COc1ccc(-c2cc3cc(OC)c(OC)cc3c(C)n2)cc1C | 5 | -25 | 3 | nt | 3 | -52 | nt
N=c1c(C(=O)NC2CCCCC2)cc2c(=O)n3ccccc3nc2n1Cc1ccco1 | 42* | 3 | nt | nt | nt | -28 | 10
CC(=O)c1c(C)oc2ccc(N(C(C)=O)S(=O)(=O)c3ccc(F)cc3C)cc12 | 3 | -10 | nt | nt | nt | 6 | nt
COc1ccc(-c2ccnc(-c3ccc(O)cc3)n2)cc1 | 69* | 27 | 59* | 93* | 79* | -38 | 60*
Cn1nc(-c2ccc(N3CCOCC3)c(NS(=O)(=O)c3ccc(Cl)cc3)c2)c2ccccc2c1=O | 2 | -2 | 1 | -12 | -1 | nt | nt
COc1ccc(N2CC(C(=O)Nc3ccncc3)CC2=O)cc1 (centres undefined) | -5 | -18 | nt | nt | nt | 0 | nt
O=C(CSc1ncnc2nc[nH]c12)c1ccc(Cl)cc1 | 41* | -14 | nt | nt | nt | 14 | 23*
Cc1nc2sc(-c3ccccc3)cc2c(=O)n1-n1cccc1 | 3 | -165 | 5 | -142 | 1 | -189 | nt
O=C(Nc1ccc(NS(=O)(=O)c2ccccc2)cc1)c1ccc(Cl)cc1 | 2 | -2 | nt | nt | nt | -21 | nt
CC(=O)c1c(-c2ccccc2)c2cc(Cl)ccc2n(C)c1=O | 22* | -2 | nt | nt | nt | 28 | 7
SMILES | IEC-6 tox | KLF5 inh | BaF3 parental | APP 5UTR inh | Ba/F3 V617F tox | aSyn UTR inh | IEC-6 cytotox cf
O=C(NCc1ccccc1)c1c(Cl)nc(Cl)c(Cl)c1Cl | 23* | -14 | nt | nt | nt | 99* | -4
O=C(Cc1c(F)cccc1Cl)OCN1C(=O)c2ccccc2C1=O | -5 | -25 | nt | nt | nt | 3 | nt
O=C1CN(C(=O)c2ccccc2)c2ccccc2N1 | 11 | -18 | 2 | -11 | 1 | 19 | nt
Cc1cccc(NC(=S)N(CCN2CCOCC2)Cc2cc3cc4c(cc3[nH]c2=O)OCCO4)c1 | -2 | -9 | 12 | 4 | 3 | 11 | nt
O=[N+]([O-])c1ccc(N/N=C/c2cccnc2)cc1 | 24* | -56 | nt | nt | nt | -14 | 5
Cc1ccc(/C=N/NC(=O)c2n[nH]c3c2CCCC3)cc1 | 88* | 60 | 93* | nt | 93* | 77* | 83*
O=C(Nc1ccccc1SCC1CSc2nc3ccccc3c(=O)n21)c1cccc(Cl)c1 (centres undefined) | 69* | 30 | 5 | -1 | 3 | -55 | 42*
N#CC1=C(N)Oc2cc(N)ccc2C1c1cccc(Br)c1 (centres undefined) | 81* | 61 | nt | nt | nt | 119* | 54*
CCOc1ncccc1C(=O)N1CCN(C(=O)c2ccccc2)CC1 | -4 | -28 | 0 | -5 | -6 | -10 | nt
Nc1ccc(C#Cc2ccccc2)cc1 | 3 | -86 | 5 | -7 | -3 | 18 | nt
C/C(=N\NC(=O)c1nnn(-c2nonc2N)c1CN(C)c1ccccc1)c1ccccc1O | 51* | 37 | nt | nt | nt | 43 | 50*
CN(C)CCCN(C(=O)c1ccco1)c1nc2cc3c(cc2s1)OCO3 | 45* | -22 | nt | nt | nt | -185 | 21
CC(NC(=S)NC1CCC(C(C)(C)C)CC1)c1ccccc1 (centres undefined) | 2 | -19 | nt | nt | nt | 9 | nt
Cc1ccc(NC(=O)CCC(=O)NNC(=S)Nc2ccccc2)c(C)c1 | 3 | 1 | 4 | -21 | -2 | 10 | nt
COc1cccc(N2C(N)=NC(N)=NC2(C)C)c1 | 54* | 14 | 93* | -9 | 95* | 96* | 42*
CCC(=O)N1CCN(c2ccc(NC(=O)c3ccc([N+](=O)[O-])o3)cc2Cl)CC1 | 67* | 14 | 60* | 92* | 88* | 77* | 63*
CC1(C)Cc2nc(-c3ccccc3)nc(SCC(=O)N3CCOCC3)c2CO1 | 0 | -19 | nt | nt | nt | 0 | nt
O=C(Nc1ncccc1Cl)c1cc2ccccc2o1 | -3 | -204 | nt | nt | nt | -74 | nt
Cc1cccc2c(C(=O)N3CCN(c4ccccn4)CC3)cc(-c3cccc(Br)c3)nc12 | 29* | 0 | nt | nt | nt | 6 | 6
CCc1c(C)nc2ncnn2c1NCCc1ccccc1 | 0 | -16 | 13 | 4 | 0 | -5 | nt
CCOC(=O)c1[nH]c(C)c(C(=O)OCc2ccccc2F)c1C | 51* | 36 | nt | nt | nt | -8 | 38*
CCO[C@@H]1OC(C(=O)Nc2ccccc2)=C[C@H](c2coc3ccccc3c2=O)[C@H]1CCCO | 25* | -22 | -4 | 4 | 6 | ? | 5
COc1ccc(CN2CC(C(N)=O)Oc3ccccc32)cc1F (centres undefined) | -3 | 13 | nt | nt | nt | 15 | nt
O=[N+]([O-])c1ccc(Cl)c(NC2=NCCCCC2)c1 | -4 | -13 | nt | nt | nt | -14 | nt
O=C(Nc1ccc(-n2ccc(C(F)(F)F)n2)cc1)Nc1cccc(Cl)c1 | 23* | -55 | 63* | nt | 54* | -81 | 48*
O=c1[nH]c(/C=C/c2ccccc2Cl)nc2ccccc12 | 39* | -50 | nt | nt | nt | -265 | 24*
COc1cc2ncnc(Nc3ccc4c(c3)OCO4)c2cc1OC | 27* | -34 | nt | nt | nt | -14 | 58*
